Experimental findings from PubChem BioAssay (Tox21) are described below.

The structures appear in SMILES notation. Unmarked numbers belong to inactive results. Results filed as inconclusive are left out. The source made the active and inactive calls. Unless noted, calls follow the shape of the dose curve; as a rule, active = well fitted curve in the direction sought with a large enough effect in the repeat runs; inconclusive = weak or mixed curves; inactive = no such curve, though single readings can be large; an effect the other way counts as inactive or inconclusive.

A short description of experiment [1]: A CellTox Green Cytotoxicity Assay to monitor cytotoxicity in HEK293 cells - 32 hour (AID 1224881). Also: nearly all actives have a fitted effect of over 40% in size. The method in brief: (§1)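 HEK293 cells, 600/well, were preincubated 5 hours and then exposed to compounds at 37 C for up to 40 hours. A cell-impermeant cyanine dye staining dead-cell DNA was read by fluorescence at 0, 8, 16, 24, 32 and 40 h time points.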
A short description of experiment [2]: A CellTox Green Cytotoxicity Assay to monitor cytotoxicity in HepG2 cells - 0 hour (AID 1224882). Also: nearly all actives have a fitted effect of over 35% in size. The method in brief:
(§2)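 HepG2 cells, 600/well, preincubated 5 h with CellTox Green dye, then exposed to Tox21 compounds in DMSO at 37 C for up to 40 h. Dead-cell DNA fluorescence read at the indicated time point.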

Experiment [3] in a line: A CellTox Green Cytotoxicity Assay to monitor cytotoxicity in HEK293 cells - 8 hour (AID 1224884). Also: nearly all actives have a fitted effect of over 35% in size. The method in brief: as §1
Experiment [4] is described as follows: qHTS RealTime-Glo MT Cell Viability Assay in HepG2 cells - 16 hour (AID 1224885). Also: nearly all actives have a fitted effect of over 50% in size. Summed up:
(§3)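 Compound treatment began 5 h after plating HepG2 cells (600/well) with NanoLuc luciferase and prosubstrate. Plates stayed at 37 C for 40 h; luminescence was captured at six time points, 0 h through 40 h.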

Experiment [5] in a line: qHTS RealTime-Glo MT Cell Viability Assay in HEK293 cells - 24 hour (AID 1224886). Also: top concentration of the series differs between compounds; nearly all actives have a fitted effect of over 50% in size. The method in brief: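 Quantitative high-throughput screen of the Tox21 10K library in HEK293: cells and RealTime-Glo reagents plated together, compound added at 5 h, luminescence monitored through 40 h at 37 C.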
(In general: Quantitative high-throughput screening tests each substance at several concentrations.)

The nature of experiment [6]: qHTS RealTime-Glo MT Cell Viability Assay in HEK293 cells - 8 hour (AID 1224887). Also: top concentration of the series differs between compounds; nearly all actives have a fitted effect of over 50% in size. Summed up: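 600 cells/well were plated with the nonlytic NanoLuc/prosubstrate reagent, pre-incubated 5 h, then given 23 nL of compound in DMSO. Incubation at 37 C for 40 h, with luminescence from viable-cell-reduced substrate read repeatedly from 0 h.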
Experiment [7] can be described thus: A CellTox Green Cytotoxicity Assay to monitor cytotoxicity in HEK293 cells - 16 hour (AID 1224888). Also: nearly all actives have a fitted effect of over 35% in size. Summed up:
as §1

The nature of experiment [8]: qHTS RealTime-Glo MT Cell Viability Assay in HepG2 cells - 0 hour (AID 1224889). Also: nearly all actives have a fitted effect of over 50% in size. Summed up: as §3
Experiment [9] is described as follows: A CellTox Green Cytotoxicity Assay to monitor cytotoxicity in HepG2 cells - 8 hour (AID 1224890). Also: nearly all actives have a fitted effect of over 45% in size. The method in brief: as §2
Experiment [10] can be described thus: qHTS assay to identify small molecule antagonists of the estrogen receptor alpha (ER-alpha) signaling pathway using the BG1 cell line in the presence of 0.1 nM 17-beta-estradiol - cell viability counter screen (AID 1259241). Also: nearly all actives have a fitted effect of over 40% in size. Summed up: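 Estradiol-stimulated (0.1 nM) VM7Luc4E2 cells exposed to compounds 22 hr; viability measured by fluorescence of cleaved CellTiter-Fluor substrate after 30 min.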

A short description of experiment [11]: qHTS assay to identify small molecule antagonists of the androgen receptor (AR) signaling pathway using the MDA cell line in the presence of 0.5 nM R1881 - cell viability counter screen (AID 1259242). Also: nearly all actives have a fitted effect of over 45% in size. Summed up: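 MDA-kb2 cells (MMTV-luciferase, AR/GR responsive) were treated with compounds plus 0.5 nM R1881 (final) for 16 hr at 37C, 0% CO2. Viability was then read in the same wells as live-cell protease fluorescence (CellTiter-Fluor, 30 min).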

The target in experiment [12] is Androgen receptor (Homo sapiens) (UniProt P10275). Description: qHTS assay to identify small molecule antagonists of the androgen receptor (AR) signaling pathway using the MDA cell line in the presence of 0.5 nM R1881 (AID 1259243). Also: nearly all actives have a fitted effect of over 50% in size. Summed up: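 MDA-kb2 cells (MMTV-luciferase, responsive to AR and GR) at 3,000/well, rested 5 h at 37C, 0% CO2, then given compounds plus 0.5 nM R1881 (final) for 16 hr. Luciferase read with ONE-Glo after 30 min at room temperature.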
Androgen receptor (Homo sapiens), sequence (P10275 whole entry, looked up): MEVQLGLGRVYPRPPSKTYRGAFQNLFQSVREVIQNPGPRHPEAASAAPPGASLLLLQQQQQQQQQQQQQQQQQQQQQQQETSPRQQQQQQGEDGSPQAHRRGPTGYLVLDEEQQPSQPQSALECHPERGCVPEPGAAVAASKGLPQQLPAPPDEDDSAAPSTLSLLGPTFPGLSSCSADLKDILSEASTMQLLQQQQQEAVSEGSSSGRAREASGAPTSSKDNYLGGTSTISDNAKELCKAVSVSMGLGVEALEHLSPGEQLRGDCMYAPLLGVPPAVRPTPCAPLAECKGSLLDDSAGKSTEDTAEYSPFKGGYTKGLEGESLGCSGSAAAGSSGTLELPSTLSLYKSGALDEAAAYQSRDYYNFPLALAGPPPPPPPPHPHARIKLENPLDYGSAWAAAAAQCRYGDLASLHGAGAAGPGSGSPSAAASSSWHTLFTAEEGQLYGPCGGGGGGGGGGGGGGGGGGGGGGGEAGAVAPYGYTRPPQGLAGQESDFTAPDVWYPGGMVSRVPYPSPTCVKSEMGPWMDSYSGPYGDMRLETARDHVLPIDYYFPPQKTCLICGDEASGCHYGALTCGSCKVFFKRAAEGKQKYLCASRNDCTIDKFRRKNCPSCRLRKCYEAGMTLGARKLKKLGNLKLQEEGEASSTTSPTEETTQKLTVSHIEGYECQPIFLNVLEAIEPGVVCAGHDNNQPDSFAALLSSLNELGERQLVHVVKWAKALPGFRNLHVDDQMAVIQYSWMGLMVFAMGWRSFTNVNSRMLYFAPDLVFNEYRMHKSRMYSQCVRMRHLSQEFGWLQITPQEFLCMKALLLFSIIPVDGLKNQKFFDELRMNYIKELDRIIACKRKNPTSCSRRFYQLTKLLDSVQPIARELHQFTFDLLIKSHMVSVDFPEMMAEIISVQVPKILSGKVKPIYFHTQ

The target of experiment [13] is Estrogen receptor (Homo sapiens) (UniProt P03372). In words: qHTS assay to identify small molecule antagonists of the estrogen receptor alpha (ER-alpha) signaling pathway using the BG1 cell line in the presence of 0.1 nM 17-beta-estradiol (AID 1259244). Also: nearly all actives have a fitted effect of over 50% in size. The method in brief:
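VM7Luc4E2 cells (endogenous full-length ER-alpha, 4×ERE-luciferase), kept 5 days in phenol red-free, charcoal-stripped FBS medium; 4,000 cells/well. Compounds added with 0.1 nM (final) 17beta-estradiol, 22 hr at 37C; luminescence read with ONE-Glo after 30 min.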

Experiment [14] is described as follows: qHTS assay to identify small molecule HDAC inhibitors (AID 1259364). Also: nearly all actives have a fitted effect of over 45% in size. Also: potency is read from the fitted curve at half-maximal effect. As to activity change, negative = inhibition: top concentration of the series differs between compounds. The method in brief:
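Wild-type HCT-116 cells, plated overnight at 37 C, exposed to compounds 2 hr at 37 C; luminogenic HDAC-Glo substrate then added 30 min at room temperature. Luminescence reports relative endogenous class I/II HDAC activity.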

Experiment [15] can be described thus: qHTS assay to identify small molecule HDAC inhibitors - cell viability counter screen (AID 1259365). The method in brief: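 After overnight seeding at 1,500 cells per well, wild-type HCT-116 cultures took up compounds in DMSO for 2hr at 37 C. Viable cell content came from luminescence with CellTiter-Glo.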
A short description of experiment [16]: qHTS assay to identify small molecule antagonists of the sonic hedgehog signaling (Shh) pathway - cell viability counter screen (AID 1259367). Also: nearly all actives have a fitted effect of over 55% in size. The method in brief: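 Using CellTiter-Fluor, viability of Gli1-Luc reporter 3T3 cells is read by fluorescence in the wells used for the Shh luciferase assay. Treatment lasts 23 hr with conditioned medium, then reagent 1 hr at 37C.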

Experiment [17] in a line: A CellTox Green Cytotoxicity Assay to monitor cytotoxicity in HepG2 cells - 32 hour (AID 1224883). Also: nearly all actives have a fitted effect of over 50% in size. Summed up: as §2
Experiment [18] is described as follows: qHTS assay to identify small molecule agonists of the sonic hedgehog signaling (Shh) pathway - cell viability counter screen (AID 1259366). Also: nearly all actives have a fitted effect of over 50% in size. Summed up: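 Same-well cytotoxicity read. Gli1-Luc reporter 3T3 cells; compounds 24hr, 37C/5% CO2; CellTiter-Fluor fluorescence.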
The nature of experiment [19]: qHTS assay to identify small molecule phospholipidosis (PLD) inducers (AID 1259344; active = well fitted curve in the direction sought with a large enough effect; an effect the other way counts as inactive or inconclusive). The method in brief: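 Fluorescent phospholipid staining (LipidTOX Red) measured by automated microscopy in fixed HepG2 cells after 24 h treatment; nuclei counterstained with Hoechst 33342; amiodarone as reference inducer.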
% is scaled to controls: 0 for no effect and ±100 for the full control effect.

Estrogen receptor (Homo sapiens), sequence (P03372 whole entry, looked up): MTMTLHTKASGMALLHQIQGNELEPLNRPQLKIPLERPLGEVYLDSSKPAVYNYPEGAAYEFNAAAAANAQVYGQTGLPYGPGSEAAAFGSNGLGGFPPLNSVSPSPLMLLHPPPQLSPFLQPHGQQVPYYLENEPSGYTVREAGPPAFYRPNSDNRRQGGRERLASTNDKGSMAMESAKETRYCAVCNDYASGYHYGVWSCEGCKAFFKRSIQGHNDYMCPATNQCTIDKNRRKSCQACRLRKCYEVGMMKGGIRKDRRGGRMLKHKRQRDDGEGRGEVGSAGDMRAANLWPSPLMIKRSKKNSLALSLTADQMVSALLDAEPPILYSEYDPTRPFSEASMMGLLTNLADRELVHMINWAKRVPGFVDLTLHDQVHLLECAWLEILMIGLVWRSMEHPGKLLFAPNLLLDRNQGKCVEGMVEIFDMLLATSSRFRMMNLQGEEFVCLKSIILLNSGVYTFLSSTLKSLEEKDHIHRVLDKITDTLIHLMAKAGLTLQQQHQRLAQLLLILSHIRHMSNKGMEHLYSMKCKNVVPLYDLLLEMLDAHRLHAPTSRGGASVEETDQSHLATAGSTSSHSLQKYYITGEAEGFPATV

For the molecule `CCN(CC)C1CCCCC1`, the Potency entry in experiment [1], in [3], in experiment [4], in [5], in [6] and in experiment [7] was “inactive” in each case. In addition, the Potency entry in experiment [9], in experiment [11], in experiment [12], in [13], in [14] and in experiment [16] was “inactive” in each case. For the same molecule, the outcome in experiment [2], in experiment [8], in experiment [10] and in [15] was inactive.
Take `ClCOCCl`: the Potency result in [1], in [17], in experiment [3], in [4], in [5] and in experiment [6] was “inactive” in each case. The Potency result in [7], in experiment [9], in experiment [11], in experiment [13], in experiment [14] and in [18] was “inactive” each time. The Potency result in experiment [16] is “inactive”. For the same molecule, the outcome in experiment [2], in [8] and in experiment [15] was inactive.
As to `BrCc1ccc(Br)cc1`, the Potency result in experiment [1], in [17], in [3], in experiment [4], in [5] and in experiment [6] was “inactive” each time. Also, the Potency result in experiment [7], in experiment [9], in [11], in [12], in experiment [14] and in experiment [18] was “inactive” in each case. The Potency entry in experiment [16] was “inactive”. Moreover, the molecule was classed as inactive in experiment [8], in [10] and in experiment [15].
In the case of `CCCCCCC(=O)CCCCCC/C=C/C[C@@H](O)[C@H](O)[C@@](N)(CO)C(=O)O`, the cytotoxicity increase was -8.63% [at 15.8 µM] in experiment [1] and -3.97% [at 15.8 µM] in experiment [3]. For the same molecule, the cytotoxicity in [2] was -17.7% [at 15.8 µM]. For the same molecule, the activity change, negative = cytotoxic in experiment [4] was 1.68% [at 15.8 µM]. The activity change, negative = cytotoxicity in [5] is -0.165% [at 15.8 µM]; in experiment [6], -1.55% [at 15.8 µM]; in [8] it was 3.64% [at 15.8 µM]; in [10], 7.82% [at 19 µM]; in experiment [15], -0.234% [at 19 µM]. In addition, the activity change in [7] was -6.94% [at 15.8 µM, stronger effect = higher value]. The figures for the viability change, negative = cytotoxic in [11], in experiment [18] and in experiment [16] were 8.38% [at 19 µM], 4.09% [at 19 µM] and -0.502% [at 19 µM], respectively. In addition, the activity change, negative = inhibition in [13] was 5.03% [at 19 µM]; in experiment [14], 6.81% [at 19 µM]. In experiment [19], the Potency entry is “inactive”.
As to `CC(C)(C)C(=O)Cl`, the Potency entry in experiment [1], in experiment [17], in [3], in experiment [4], in experiment [5] and in experiment [6] was “inactive” in each case. The Potency result in experiment [7], in experiment [9], in experiment [11], in [13], in [14] and in [18] was “inactive” throughout. Besides, in experiment [16], the Potency result was “inactive”. Besides, in [8], the call was inactive.
For the molecule `C1CN2CCC1CC2`, the Potency result in [1], in experiment [17], in experiment [3], in experiment [4], in experiment [5] and in [6] was “inactive” in each case. Moreover, the Potency result in [7], in [9], in experiment [11], in experiment [13], in experiment [14] and in experiment [18] was “inactive” throughout. Moreover, in experiment [16], the Potency result is “inactive”. Further, the molecule was classed as inactive in experiment [2], in experiment [8], in [10] and in experiment [15].
On to `C=CCN1CC[C@]23CCCC[C@H]2[C@H]1Cc1ccc(O)cc13`, for which the Potency entry in experiment [1], in experiment [17], in experiment [3], in experiment [4], in [5] and in [6] was “inactive” in each case. For the same molecule, the Potency entry in experiment [7], in [9], in experiment [11], in experiment [19], in [14] and in experiment [18] was “inactive” in each case. Further, in [16], the Potency entry was “inactive”. Besides, the outcome in experiment [2], in experiment [8] and in experiment [15] was inactive.
As to `CON(C)C(=O)Nc1ccc(Br)cc1`, the Potency result in experiment [1], in [17], in experiment [3], in [4], in experiment [6] and in experiment [7] was “inactive” in each case. Also, the Potency entry in [9], in experiment [11], in experiment [18] and in [16] was “inactive” in each case. Moreover, the molecule was classed as inactive in [2], in [8], in [10] and in [15]. For the same molecule, the Potency in experiment [14] is 24.3 µM (active).
